From PubChem BioAssay
Cycloheximide cs = affects cycloheximide protein synthesis inhibition readout, counter-screen; cell reporter, cycloheximide protein synthesis inhibition counterscreen; max response, %; 12% of 300,000 active; AID 2314; in the data active = max response mostly above about 13%, no sharp cut-off; inactive = mostly below about 14%; also: read at 38.3 µM for the half of the compounds with a filed dose; 0% is about no effect
Shiga inhibitor = Shiga toxin inhibition; Vero cells, Shiga toxin protein synthesis inhibition reporter; inhibition, % at 38.7 µM; 9.2% of 290,000 active; AID 2315; in the data active = inhibition mostly above about 28%, no sharp cut-off; inactive = mostly below about 43%; also: 0% is about no effect
Pf growth 48h = P. falciparum growth inhibition at 48 hours (one generation). P. falciparum luciferase growth in erythrocytes, 48 h. Potency, µM (highest dose often 28.7 µM), inactives show top-dose activity change, negative = inhibition, actives largely listed as inhibitors. 5.9% of 310,000 active. AID 504832; active = well fitted inhibition curve with a large enough effect; inconclusive = small, poorly fitted or top-dose-only effect, or another doubt; inactive = no such curve, though single readings can be large or run the other way; also: potency is read from the fitted curve at half-maximal effect; % is scaled to controls: 0 for no effect and ±100 for the full control effect
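Cell-based growth assay: transgenic P. falciparum expressing firefly luciferase, cultured in red cells within RPMI 1640 containing 0.5% w/v Albumax, 24 mM bicarbonate and gentamycin. A drop in luciferase activity indicates inhibition.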
NS1 inh = inhibitors of influenza NS1 protein function | Potency, µM (top dose mostly 46.1 µM), without a hit: top-dose activity, positive = more growth | 0.4% of 270,000 active; also: potency is read from the fitted curve at half-maximal effect; actives are rising curves; nearly all actives have a fitted effect of over 50% in size
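Recovery from NS1-induced slow growth read by OD600 in budding yeast switched to galactose assay medium (pH 6.0, -URA) at 1:100 dilution. Compound 23 nl per well; the matching strain lacking NS1 serves as control.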
Pf growth 96h = P. falciparum growth inhibition at 96 hours; P. falciparum luciferase reporter growth, 96 h; Potency, µM (highest dose often 28.7 µM), for inactives: at the top dose activity change, negative = inhibition, most hits filed as inhibitors; 6.9% of 320,000 active; active = well fitted inhibition curve with a large enough effect; inconclusive = small, poorly fitted or top-dose-only effect, or another doubt; inactive = no such curve, though single readings can be large or run the other way; also: potency is read from the fitted curve at half-maximal effect; % is scaled to controls: 0 for no effect and ±100 for the full control effect
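96 h incubation, 37 C, 5% CO2, of luciferase-reporter P. falciparum-infected RBCs (2% hematocrit, 0.05% parasitemia final) with test compounds; endpoint luminescence.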
SARS PLP yeast = SARS-CoV PLP inhibition in yeast | Potency, µM (highest dose often 32.9 µM), without a hit: at the top dose activity, positive = growth rescue, usual class: activators | 0.19% of 330,000 active | AID 485353 | S. cerevisiae expressing SARS-CoV PLpro, growth rescue; also: potency is read from the fitted curve at half-maximal effect; 0% is about no effect; nearly all actives have a fitted effect of over 55% in size
* marks the source's active call; other numbers are inactive results; ? = inconclusive; . = no result given; ! = a repeat was not active; [ ] = remark or other dose. Compounds with a hit are over-represented: about 21% of the library has one in this group of screens. Unless noted, calls follow the shape of the full dose curve.

SMILES	Cycloheximide cs	Shiga inhibitor	Pf growth 48h	NS1 inh	Pf growth 96h	SARS PLP yeast
CC(C)(C)NC[C@H](O)COc1nsnc1N1CCOCC1	-4	-9	2.4µM*!	6%	0.67µM*!	0%
c1ccc(-c2noc(CSc3nnc(Cc4cccs4)n3-c3ccccc3)n2)cc1	-3	-4	?	-3%	0%	-2%
Cc1ccc(OCCCC(=O)ON=C(N)c2ccccc2C)cc1	.	.	-21%	.	-2%	-5%
Cc1ccc(CNC(=O)Nc2ccccc2)cc1	33*	123*	193%	-79%	0%	-5%
O=C(NCc1nnc(SCC(=O)N2CCCc3ccccc32)n1-c1ccccc1)c1cccc2ccccc12	-2	-6	?	?	?	20%
O=C(/C=C/c1ccccc1[N+](=O)[O-])NCc1ccccc1Cl	50*	60	-10%	.	-22%	0%
O=C(NCc1ccccc1Cl)c1ccncc1	-2	-2	5%	-5%	-11%	-2%
NC(=O)COC(=O)c1ccccc1OCc1ccc(Cl)cc1	3	-10	-11%	.	18%	-1%
COc1cc(S(=O)(=O)N2CCC(O)(c3cccc(C(F)(F)F)c3)CC2)ccc1-n1cnnn1	-3	-6	10µM*	2%	?	0%
Cc1ccc(C(=O)/C=C/NCc2ccc(F)cc2)cc1	48*	93*	30%	-17%	34%	-9%
O=C(NC1CCCCCCC1)c1cccc(Cl)c1	40*	64*	.	-11%	49%	-3%
CCn1c2cc(C)sc2c2cnn(Cc3ccccc3F)c(=O)c21	16	-5	.	.	.	.
CCc1nnc(NC(=O)CSc2nnc(CNC(=O)c3cc(OC)c(OC)c(OC)c3)o2)s1	17	96*	?	.	?	-1%
CCO[C@@H]1OC(C(N)=O)=C[C@H](c2ccc3c(c2)OCO3)[C@H]1CCCO	-1	-7	56%	3%	55%	0%
COc1ccccc1CNc1ncc(-c2ccc(F)cc2)n1C	7.6*	19	?	11%	?	-3%
CCO[C@H]1OC(C(=O)NCc2nc3ccccc3[nH]2)=C[C@@H](C2CCCCC2)[C@@H]1CCCO	2	-10	?	-10%	9.3µM*	0%
COC(=O)CNC(=O)C1CCN(S(=O)(=O)c2cccc3nsnc23)CC1	2	3	17%	11%	13µM*	?
CC(=O)N1CCN(C(=S)NC(=O)c2ccc(S(=O)(=O)N3CCOCC3)cc2)CC1	1	6	17%	?	5%	11%
Cn1c(NCCO)nc2c1c(=O)n(Cc1ccc(F)cc1)c(=O)n2C	-2	14	.	3%	12%	2%
Cc1ccc(NC(=O)CSc2nnc(-c3ccncc3)n2C)cc1S(=O)(=O)N1CCOCC1	1	-7	?	.	?	0%
COc1cc(C(=O)Nc2ccccc2NC(=O)c2cc(OC)c(OC)c(OC)c2)cc(OC)c1OC	-2	2	?	-1%	25%	1%
FC(F)Oc1ccc(NC(=S)NC2CCSc3ccccc32)cc1 (stereo not given)	7	8	2%	-4%	-23%	-3%
COCCNC(=O)CSc1nc2ccccc2c(=O)n1CCCC(=O)NCc1ccccc1	-1	-13	17%	0%	-17%	-9%
COc1ccccc1-n1cnc2cc(C(=O)N3CCOCC3)ccc21	25*	41*	10%	17%	9.3µM*	4%
O=C(NCC(c1ccco1)N1CCOCC1)C1CCCCC1 (stereo not given)	.	.	2%	.	3%	2%
SMILES	Cycloheximide cs	Shiga inhibitor	Pf growth 48h	NS1 inh	Pf growth 96h	SARS PLP yeast
O=C(Nc1ccccc1F)c1cc2c(s1)-c1ccccc1S(=O)(=O)C2	-2	24	17%	3%	26%	-3%
CCOc1ccc(NC(=O)CN(C)C(=O)c2ccc(-c3ccc(C(C)=O)cc3)o2)cc1OCC	.	.	2%	.	34%	0%
Fc1ccc(NC(=S)NCc2ccccn2)cc1	16*	46*	45%	-16%	157%	3%
N/C(=N\OC(=O)c1ccc(Cl)cc1Cl)c1ccncc1	30*	82*	4%	4%	148%	1%
COc1ccc(NC(=O)CCCc2ccccc2)cc1OC	54*	89*	96%	4%	141%	-6%
COc1ccc2cc(-c3[nH]ncc3CN3CCCN(c4ccccc4)CC3)ccc2c1	16*	17	-6%	7%	?	-1%
